From PubChem BioAssay AID624483 (NMMLSC, 2012) come the findings set out here.

Each structure is given as a SMILES string. The whole screen tested about 360,000 compounds, of which about 11,000 (3.1%) were called active. Roughly 2% stayed inconclusive and do not appear here. What follows is part of a selection rich in actives, with near analogues and random picks from the rest. Unmarked numbers belong to inactive results. Cut-off read from the data, not from the text of the source: active = fluorescence intensity above about 16000; inconclusive = no clear call, values can overlap the other calls; inactive = below that.

This assay in a line: counter-screen for toxin protease inhibitors: compound fluorescence, primary screen, artefact control for toxin protease inhibitor project, biochemical, multiplex microsphere, HTS (AID 624483). To be noted: compound autofluorescence counterscreen, microsphere flow cytometry; active compounds read high.
For `COc1ccc(C(=O)CSc2nnc(COc3ccccc3)n2Cc2ccco2)cc1`, the fluorescence intensity is 23900 (active).

In the case of `CCc1nc2ccc(C(=O)N(C)CCN(C)C)cn2c1N(CC)CCOC`, the fluorescence intensity is 3650.

Consider `CC(=O)c1cccc(NC(=S)N2CCCC2)c1`, for which the fluorescence intensity is 4420.

As to `CCc1nc2c(OCc3ccc(F)c(F)c3)cccn2c1N(C)C(=O)c1ccco1`, the fluorescence intensity was 3900.

Consider `Cc1nn(Cc2ccccc2)c(C)c1C(=O)NCCCN1CCCC1=O`, for which the fluorescence intensity is 3680.

For the compound `COc1ccc(Nc2nc(-c3ccccc3)cs2)cc1`, the fluorescence intensity was 23300 (active).

Regarding `CCCNC(=O)c1cc2c(c(-c3cccc(-c4ccc(C#N)cc4)c3)n1)[C@@H](CCO)N(C(=O)CC)C2`, the fluorescence intensity is 4490.

Turning to `O=P(c1cccs1)(c1cccs1)c1cccs1`, the fluorescence intensity is 22500 (active).

For the compound `COCCNc1ncnc2c1ncn2[C@H]1CN(CCN2CCOCC2)C[C@@H](CO)O1`, the fluorescence intensity is 3590.

Turning to `COc1c(O)ccc2c1CN1CCc3cc4c(cc3C1C2)OCO4` (stereo not drawn), the fluorescence intensity was 4960.

On to `COc1ccc(CCCNC(=O)C2Cc3c(-c4cccc(C(N)=O)c4)ccnc3O2)cc1` (stereo not drawn), for which the fluorescence intensity is 3760.

On to `COc1ccc(C2OC(CCc3ccccc3)Cc3[nH]c(=S)[nH]c(=O)c32)cc1` (stereo not drawn), for which the fluorescence intensity was 5590.

In the case of `CN(C)/C=C(\C#N)C(=O)c1cccnc1Oc1cccc(F)c1`, the fluorescence intensity was 15200.

Turning to `OC(c1ccccc1)C(CN1CCOCC1)c1ccccc1` (stereo not drawn), the fluorescence intensity is 4580.

As to `CCCCn1nnnc1C(c1cccc(OC)c1OC)N1CCN(C/C=C/c2ccccc2)CC1` (stereo not drawn), the fluorescence intensity is 5960.

Take `COc1ccc(-c2[nH]nc3c2C(c2ccncc2)C(C#N)=C(N)O3)cc1` (stereo not drawn): the fluorescence intensity is 3830.

Turning to `CN(C)N1C(N)=C(C#N)C(c2ccc(Br)cc2)C2=C1CCCC2=O` (stereo not drawn), the fluorescence intensity was 4350.

Take `Cc1ccccc1N1CCN(CC(=O)NCc2ccc(Cl)cc2)CC1`: the fluorescence intensity is 4200.

In the case of `O=C(NCc1ccc(F)cc1)C(c1ccccc1)N(C(=O)c1csnn1)C1CC1` (stereo not drawn), the fluorescence intensity is 2770.

In the case of `O=C(O)c1ccc(COc2c(F)c(F)cc(F)c2F)o1`, the fluorescence intensity is 5310.

Turning to `CC1(C(=O)NS(=O)(=O)c2cccs2)CCN1C(=O)Cc1ccc(-c2ccccc2)cc1` (stereo not drawn), the fluorescence intensity is 3400.

`C=CCn1c(=O)n(C)c2c(=O)n(C)c(=O)n(C)c21`: the fluorescence intensity is 3000.

In the case of `COc1ccccc1N(C)S(=O)(=O)c1ccc(C(=O)NC2CCCCCC2)cc1`, the fluorescence intensity was 5030.

Take `CSc1ccc(/C=N\NC(=O)COc2ccc(Cl)cc2Br)cc1`: the fluorescence intensity is 17700 (active).

Consider `CN(C)c1ccc(C(CC(=O)O)C(=O)O)cc1` (stereo not drawn), for which the fluorescence intensity was 1950.

`Nc1c(NCCc2ccccc2)c2ccccc2oc1=O`: the fluorescence intensity was 3190.

Consider `O=C(Cc1ccc(-n2c(=O)[nH]c3ccccc3c2=O)cc1)N1CCN(c2cccc(Cl)c2)CC1`, for which the fluorescence intensity is 22000 (active).

For the compound `Cc1oc(-c2ccccc2F)nc1CS(=O)(=O)CC(=O)NCCCN(C)C1CCCCC1`, the fluorescence intensity is 17000 (active).

For the compound `COc1ccc(Cl)cc1NC(=O)c1oc(C)nc1C`, the fluorescence intensity is 11300.

In the case of `CCCCn1nnnc1C(c1ccccc1)N1CCN(c2ccccc2OC)CC1` (stereo not drawn), the fluorescence intensity is 4370.

On to `COC(=O)c1ccc(CNC(=O)c2ccc3oc(C(C)C)nc3c2)cc1`, for which the fluorescence intensity was 6320.

On to `COc1ccc(CC(=O)Nc2sc(Cc3ccccc3)c(C)c2C(N)=O)cc1`, for which the fluorescence intensity is 22200 (active).

As for `NS(=O)(=O)c1ccc(CCNC(=O)c2ccc(Cl)c(S(=O)(=O)N3CCCCCC3)c2)cc1`, the fluorescence intensity was 4250.

With `CCOc1cc(C)c(S(=O)(=O)NCc2ccccn2)cc1C`, the fluorescence intensity is 3700.

Regarding `CCN(CC)C(=O)C1=C(C)N(Cc2ccc(C(C)(C)C)cc2)C(=O)C(CC(=O)NCc2cccc3ccccc23)C1` (stereo not drawn), the fluorescence intensity was 3960.

`CSCC(NS(=O)(=O)c1ccc(C)cc1)C(=O)O` (stereo not drawn): the fluorescence intensity was 4880.

Regarding `CCCCCC(=O)N1CCN(S(=O)(=O)c2ccc3c(c2)OCCCO3)CC1`, the fluorescence intensity was 5990.

On to `CC(=O)Nc1ccc(C(=O)CSc2nnc(Cc3ccccc3)o2)cc1`, for which the fluorescence intensity is 16300 (active).

Take `COc1ccc2ccccc2c1CNCc1ccccn1`: the fluorescence intensity was 22000 (active).

For `CCCNC(=O)C1(C)CCCN(C(=O)c2oc3ccccc3c2C)C1` (stereo not drawn), the fluorescence intensity is 3630.

With `O=C(OCC#CCSc1nnc(-c2ccncc2)o1)c1sc2ccccc2c1Cl`, the fluorescence intensity was 2840.

`Cc1ccc(/C=N/NC(=O)Cn2ccc(C(F)(F)F)n2)o1`: the fluorescence intensity is 2150.

Regarding `Cc1ccccc1CSCC(=O)NC(=O)NC(C)(C)C`, the fluorescence intensity is 11200.

Turning to `Cc1ccc(C(=O)CSc2nc3ccccc3c(=O)n2N)o1`, the fluorescence intensity is 19100 (active).

For the compound `COc1cccc(CNC(=O)[C@@H]2CCCN2C(=O)[C@@H]2CCCN2C(=O)c2ccccc2)c1`, the fluorescence intensity was 6440.

`CCc1ccc2c(c1)NC(=O)C2(C)Cc1ccc(OC(F)(F)F)cc1` (stereo not drawn): the fluorescence intensity is 2900.

Turning to `Cc1nnc(Sc2nc3c(c(=O)[nH]c(=O)n3C)n2Cc2ccccc2)s1`, the fluorescence intensity is 5620.

Consider `COC(=O)c1ccc(CN2CCC(CO)(Cc3ccc(OC)cc3)CC2)cc1`, for which the fluorescence intensity is 3600.

Take `COc1ccc(-n2c(SCC(=O)OC(C)C)nnc2-c2ccccn2)cc1`: the fluorescence intensity is 23500 (active).

Regarding `COc1cccc(-n2c(=O)c3c(C)c(C(=O)N(C)C)sc3n(CC(=O)NCCc3ccc(OC)c(OC)c3)c2=O)c1`, the fluorescence intensity was 4050.

For the compound `O=C(CN1C(=O)NC2(CCCCCC2)C1=O)Nc1ccc([N+](=O)[O-])cc1`, the fluorescence intensity is 3160.

Consider `Cc1ccccc1S(=O)(=O)N1[C@@H](c2cccc(Cl)c2)C(C(=O)OC(C)(C)C)=CC[C@H]1c1ccc(Cl)cc1`, for which the fluorescence intensity was 4430.

For `Cc1occc1C(=O)Nc1cccc(S(=O)(=O)N2CCOCC2)c1`, the fluorescence intensity was 3850.

Consider `CCn1c(SCC(=O)NC2CC2)nnc1-c1ccncc1`, for which the fluorescence intensity was 4270.

Regarding `O=C(NCc1cccnc1)c1ccc2nc([C@@H]3O[C@H](CO)[C@H](O)[C@H](O)[C@H]3O)[nH]c2c1`, the fluorescence intensity was 3590.

Regarding `Cn1c(=O)[nH]c(=O)c2c1nc(NCCCn1ccnc1)n2Cc1cccc(Br)c1`, the fluorescence intensity is 4650.

Regarding `CCCc1nnc(SCC(=O)Nc2ccc(C(=O)OCC)cc2)o1`, the fluorescence intensity was 3670.

In the case of `COc1cccc(N(CC(=O)N2CCc3ccccc3C2)S(C)(=O)=O)c1`, the fluorescence intensity is 22900 (active).

Turning to `CN(C)CCNC(=O)C(C(=O)c1ccccc1)n1ccccc1=O` (stereo not drawn), the fluorescence intensity is 23600 (active).

In the case of `O=C(NCC(c1cccs1)N1CCOCC1)c1cc(-c2ccccn2)nc2ccccc12` (stereo not drawn), the fluorescence intensity was 4740.

Regarding `O=C(Nc1ccc(N2CCOCC2)cc1)c1cccc2c(-c3ccc(F)c(F)c3)coc12`, the fluorescence intensity was 3990.

For `COc1ccc(OCC(=O)NCCc2ccc(S(N)(=O)=O)cc2)cc1`, the fluorescence intensity is 19600 (active).

Turning to `CC(C)OCCCNc1nc2c(c(=O)n(Cc3ccccc3F)c(=O)n2C)n1C`, the fluorescence intensity is 23400 (active).

In the case of `CC(C)(C)S(=O)N1Cc2cc(C(=O)NCCCN3CCOCC3)nc(-c3cccc(-c4cc5ccccc5o4)c3)c2[C@H]1CCO` (stereo partly drawn), the fluorescence intensity was 4620.

For the compound `N#Cc1ccccc1-n1c(N)c(C(=O)N2CCCC2)sc1=S`, the fluorescence intensity is 9660.

Regarding `COCCOC(=O)c1sc(=S)n(CCOC)c1N`, the fluorescence intensity was 23500 (active).

Turning to `OCCC1CN(Cc2ccc3nsnc3c2)CCN1C1CCCCC1` (stereo not drawn), the fluorescence intensity was 2180.

As to `CC(C)(C)C(=O)CSc1nc2ccccc2o1`, the fluorescence intensity was 4330.

As for `Cc1nn(-c2ncc(C(F)(F)F)cc2Cl)c(=O)n1-c1ccccc1`, the fluorescence intensity is 2340.

In the case of `Cc1nn(Cc2ccccc2)c(C)c1NS(=O)(=O)c1ccccc1`, the fluorescence intensity is 5640.

As to `Cc1nc(CC(=O)NNS(=O)(=O)c2ccc(F)c(Cl)c2)cs1`, the fluorescence intensity is 2630.

In the case of `CC1(C(=O)Nc2cccc(Oc3ccccc3)c2)CCN1Cc1ccccc1Cl` (stereo not drawn), the fluorescence intensity is 2960.

In the case of `CCn1c2ccccc2c2cc(NC(=O)COC(=O)c3cc(S(=O)(=O)N4CCCCC4)ccc3Cl)ccc21`, the fluorescence intensity is 1830.

In the case of `CC(=O)C1=C(C)NC(=O)NC1c1ccc2c(c1)OCO2` (stereo not drawn), the fluorescence intensity was 4750.

`Cc1c(NC(=O)c2cc(-c3ccc(Br)cc3)on2)c(=O)n(-c2ccccc2)n1C`: the fluorescence intensity was 5870.

`COc1ccccc1Oc1ccc(S(=O)(=O)Nc2cccnc2)cc1`: the fluorescence intensity is 21600 (active).

Consider `COc1ccccc1CNC(=O)c1cc(-c2cc(Cl)ccc2C)n[nH]1`, for which the fluorescence intensity is 3000.

Regarding `CCc1nc2ccc(C(=O)Nc3cc(-c4ccccc4)ccc3OC)cn2c1N(CC)CC(=O)N(C)C`, the fluorescence intensity is 3600.

Regarding `Cc1c(C(=O)NCC2CC2)sc(=O)n1Cc1cccc(F)c1`, the fluorescence intensity is 5240.

For the compound `C=CCn1c(SCC(=O)c2ccc(Br)cc2)nnc1C(C)NC(=O)Cc1ccc(OC)cc1` (stereo not drawn), the fluorescence intensity is 23200 (active).

On to `COC(=O)c1cc(C)sc1NC(=O)CC1Nc2ccccc2NC1=O` (stereo not drawn), for which the fluorescence intensity was 4220.

With `O=C(NCc1cccnc1)c1cccnc1Sc1ccc(Cl)cc1`, the fluorescence intensity was 16900 (active).

On to `Brc1cc(Br)c(Oc2cc(Br)c(Br)cc2Br)cc1Br`, for which the fluorescence intensity is 5260.

Regarding `FC(F)(F)c1ccccc1Cc1c(-c2ccccc2)nc2c3ccccc3ccn12`, the fluorescence intensity was 6460.

Turning to `CN(C)C(=O)c1cccc(-c2cnc3sc(NCc4ccc5c(c4)OCO5)nn23)c1`, the fluorescence intensity is 3900.

As for `Cc1cc(N=CC2=C(O)CCCC2=O)no1`, the fluorescence intensity is 3160.

For the compound `CN1CCN(c2ccncc2S(=O)(=O)N2CCCC2)CC1`, the fluorescence intensity was 3800.

For the compound `O=C(Nc1ccc(Cl)cn1)c1ccccc1-c1ccccc1`, the fluorescence intensity is 3610.

As to `COC(=O)c1ccc2nc(-c3ccc(OC)c(OC)c3)c(Cc3ccccc3)n2c1`, the fluorescence intensity was 4370.

On to `Cc1nc2c(OCc3ccc(Cl)cc3)cccn2c1N(C)Cc1cccs1`, for which the fluorescence intensity was 3830.

On to `Cc1ccc([C@@H]2CC(=O)[C@@H]3CN(S(=O)(=O)c4ccc(C)cc4)[C@H](c4ccccc4F)C[C@@H]3N2S(=O)(=O)c2ccc(Cl)cc2)cc1`, for which the fluorescence intensity was 5790.

As to `COc1ccc(CCC(C)N2CCc3ccccc3C2)cc1` (stereo not drawn), the fluorescence intensity is 3950.

Regarding `Clc1ccc(C[n+]2cc(-c3ccccc3)n3c2CCC3)cc1`, the fluorescence intensity was 3590.
